In general, AC50 refers to the midpoint of the concentration-response curve, whichever way the signal moves.

Conditions in all cases: mRNA level, 48 h; actives raise or lower the signal
Read-out in assay [1]: Cytochrome P450 (CYP2B6), CYP2B6 (gene 1555)
In words: LTEA_HepaRG_CYP2B6: Life Technologies and Expression Analysis (LTEA) Assay for Cytochrome P450 (CYP2B6) using HepaRG (AID 2283481). The method, boiled down: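 HepaRG cells plated 48 h, switched to serum-free induction medium, then dosed 48 h (8 points, half-log from 100 uM, 0.5% DMSO). RNA isolated; CYP2B6 expression measured by qRT-PCR; gain or loss fitted relative to DMSO.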

Read-out in assay [2]: CYP2C8 (gene 1558)
In words: LTEA_HepaRG_CYP2C8: Life Technologies and Expression Analysis (LTEA) Assay for CYP2C8 using HepaRG (AID 2283483). Put shortly: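 CYP2C8 mRNA induction or loss, by qRT-PCR normalized to ACTB/GAPDH/POLR2A, is read in HepaRG cells after 48 h treatment. Concentrations run from 100 uM down in half-log dilutions, with 0.5% DMSO as vehicle and baseline.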

Read-out in assay [3]: CYP2C9 (gene 1559)
In words: LTEA_HepaRG_CYP2C9: Life Technologies and Expression Analysis (LTEA) Assay for CYP2C9 using HepaRG (AID 2283484). Put shortly: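 Cells plated 48 h, switched to serum-free induction medium, then treated in duplicate for 48 h at eight concentrations (max 100 uM, 0.5% DMSO). RNA then analysed by qRT-PCR for CYP2C9; curves fitted in both directions relative to DMSO.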

Read-out in assay [4]: CYP2E1 (gene 1571)
In words: LTEA_HepaRG_CYP2E1: Life Technologies and Expression Analysis (LTEA) Assay for CYP2E1 using HepaRG (AID 2283485). The method, boiled down:
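Differentiated HepaRG cells were treated in duplicate for 48 h with chemicals in 0.5% DMSO, from 100 uM downward in half-log dilutions. RNA was then analysed by qRT-PCR for CYP2E1 induction or loss.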

Read-out in assay [5]: CYP4A11 (gene 1579)
In words: LTEA_HepaRG_CYP4A11: Life Technologies and Expression Analysis (LTEA) Assay for CYP4A11 using HepaRG (AID 2283486). The method, boiled down:
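HepaRG, 48 h chem exposure, 8 conc (100 uM top, half-log), 0.5% DMSO vehicle; qRT-PCR readout, housekeeping-gene normalized; bidirectional curve fit vs DMSO baseline.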

Read-out in assay [6]: Cytochrome P450 3A4 (Homo sapiens) (UniProt P08684)
Kind of assay: LTEA_HepaRG_CYP3A4: Life Technologies and Expression Analysis (LTEA) Assay for CYP3A4 using HepaRG (AID 2283487). The method, boiled down: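 Differentiated HepaRG cells in serum-free induction medium exposed in duplicate for 48 h to 8 half-log concentrations up to 100 uM in 0.5% DMSO. CYP3A4 mRNA measured by qRT-PCR normalized to ACTB, GAPDH and POLR2A; bidirectional fit versus DMSO.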

Read-out in assay [7]: DNA damage-inducible transcript 3 (DDIT3), DDIT3 (gene 1649)
In words: LTEA_HepaRG_DDIT3: Life Technologies and Expression Analysis (LTEA) Assay for DNA damage-inducible transcript 3 (DDIT3) using HepaRG (AID 2283488). The method, boiled down: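 Changes in DDIT3 transcript, in either direction relative to 0.5% DMSO vehicle, were quantified by TaqMan qRT-PCR after 48 h chemical exposure of HepaRG cells at 8 concentrations, maximum 100 uM.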

Read-out in assay [8]: Pro-epidermal growth factor (Homo sapiens) (UniProt P01133)
Kind of assay: LTEA_HepaRG_EGF: Life Technologies and Expression Analysis (LTEA) Assay for Epidermal growth factor (EGF) using HepaRG (AID 2283489). Put shortly:
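HepaRG, 48 h dosing, 100 uM top, half-log x8, 0.5% DMSO. Readout: TaqMan qRT-PCR (Fluidigm array), housekeeping-normalized. Gain or loss of signal fit vs DMSO.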

Read-out in assay [9]: Early growth response protein 1 (EGR1) transcription factor, EGR1 (gene 1958)
Kind of assay: LTEA_HepaRG_EGR1: Life Technologies and Expression Analysis (LTEA) Assay for Early growth response protein 1 (EGR1) transcription factor using HepaRG (AID 2283490). The method, boiled down:
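Read-out is EGR1 mRNA level by qRT-PCR, normalized to three housekeeping genes and analysed for gain or loss of signal against 0.5% DMSO. Source cells: human HepaRG, treated 48 h at up to 100 uM in half-log dilutions.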

Read-out in assay [10]: Ezrin (EZR), EZR (gene 7430)
In words: LTEA_HepaRG_EZR: Life Technologies and Expression Analysis (LTEA) Assay for Ezrin (EZR) using HepaRG (AID 2283491). Put shortly: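 Differentiated human HepaRG cells, 48 h after plating, were exposed in serum-free induction medium for 48 hours to eight half-log concentrations up to 100 uM in 0.5% DMSO. EZR mRNA was measured by TaqMan qRT-PCR, normalized to ACTB, GAPDH and POLR2A, and fitted bidirectionally against DMSO.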

Read-out in assay [11]: Cytochrome P450 3A7 (Homo sapiens) (UniProt P24462)
Kind of assay: LTEA_HepaRG_CYP3A7: Life Technologies and Expression Analysis (LTEA) Assay for CYP3A7 using HepaRG (AID 2283492). Put shortly: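 Human HepaRG liver cells, 48 h post-plating, switched to serum-free induction medium and exposed in duplicate for 48 h. Dosing: 100 uM top, half-log dilutions, 8 points, 0.5% DMSO vehicle. Read-out: CYP3A7 mRNA, gain or loss fitted against DMSO baseline.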

Read-out in assay [12]: CYP3A5 (gene 1577)
In words: LTEA_HepaRG_CYP3A5: Life Technologies and Expression Analysis (LTEA) Assay for CYP3A5 using HepaRG (AID 2283493). Put shortly:
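mRNA induction or loss of CYP3A5 assessed in HepaRG after 48 h dosing, 100 uM top concentration, duplicate wells; TaqMan qRT-PCR with ACTB, GAPDH, POLR2A normalization; 0.5% DMSO as negative control.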

Read-out in assay [13]: Fatty Acid-Binding Protein 1 (FABP1), FABP1 (gene 2168)
Kind of assay: LTEA_HepaRG_FABP1: Life Technologies and Expression Analysis (LTEA) Assay for Fatty Acid-Binding Protein 1 (FABP1) using HepaRG (AID 2283494). Put shortly: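 HepaRG, 48 h post-plating switched to serum-free induction medium, then dosed 48 h (duplicate, 8 pts, ≤100 uM, 0.5% DMSO). RNA → Fluidigm TaqMan qRT-PCR, FABP1 normed to ACTB/GAPDH/POLR2A. Bidirectional curve fit vs DMSO.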

Read-out in assay [14]: Cytochrome P450 4A22 (Homo sapiens) (UniProt Q5TCH4)
Kind of assay: LTEA_HepaRG_CYP4A22: Life Technologies and Expression Analysis (LTEA) Assay for Cytochrome P450 4A22 (CYP4A22) using HepaRG (AID 2283495). Put shortly:
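Readout is CYP4A22 transcript induction or loss, quantified by qRT-PCR and normalized to ACTB, GAPDH and POLR2A. Human HepaRG cells receive test chemicals for 48 h at eight half-log concentrations from 100 uM in 0.5% DMSO.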

Read-out in assay [15]: Cytochrome P450 7A1 (Homo sapiens) (UniProt P22680)
Kind of assay: LTEA_HepaRG_CYP7A1: Life Technologies and Expression Analysis (LTEA) Assay for Cytochrome P450 7A1 (CYP7A1) using HepaRG (AID 2283496). Put shortly: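 Gene expression endpoint in human HepaRG liver cells treated for 48 h with test chemicals (up to 100 uM, 0.5% DMSO). Values come from bidirectional concentration-response fitting versus DMSO.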

Read-out in assay [16]: Glutamate-cysteine ligase catalytic (GCLC), GCLC (gene 2729)
Kind of assay: LTEA_HepaRG_GCLC: Life Technologies and Expression Analysis (LTEA) Assay for Glutamate-cysteine ligase catalytic (GCLC) using HepaRG (AID 2283498). Put shortly: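 Read-out is GCLC transcript level by Fluidigm-based TaqMan qRT-PCR, normalized to three housekeeping genes and fitted in both directions relative to 0.5% DMSO. Human HepaRG cells received chemicals for 48 h, up to 100 uM.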

Read-out in assay [17]: growth arrest and DNA damage 45 (GADD45G), GADD45G (gene 10912)
In words: LTEA_HepaRG_GADD45G: Life Technologies and Expression Analysis (LTEA) Assay for growth arrest and DNA damage 45 (GADD45G) using HepaRG (AID 2283499). Put shortly:
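Gain or loss of GADD45G mRNA, quantified by TaqMan qRT-PCR against three housekeeping genes, is fitted in both directions relative to 0.5% DMSO. Human HepaRG cultures receive test chemical for 48 h at up to 100 uM.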

Read-out in assay [18]: Glutamate-cysteine ligase regulatory (GCLM), GCLM (gene 2730)
Kind of assay: LTEA_HepaRG_GCLM: Life Technologies and Expression Analysis (LTEA) Assay for Glutamate-cysteine ligase regulatory (GCLM) using HepaRG (AID 2283500). Put shortly: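 Human liver HepaRG cultures receive test chemicals for 48 hours at up to 100 uM in 0.5% DMSO. GCLM expression is measured by qRT-PCR and analysed for increases or decreases against vehicle.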

Read-out in assay [19]: Glutathione S-Transferase (GSTA2), GSTA2 (gene 2939)
In words: LTEA_HepaRG_GSTA2: Life Technologies and Expression Analysis (LTEA) Assay for Glutathione S-Transferase (GSTA2) using HepaRG (AID 2283497). The method, boiled down: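 HepaRG, 48 h dosing, 8-pt half-log CRC from 100 uM, 0.5% DMSO vehicle, n=2; RNA → Fluidigm TaqMan qRT-PCR; GSTA2 vs ACTB/GAPDH/POLR2A; gain/loss fit vs DMSO.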

Read-out in assay [20]: Cytochrome P450 2C19 (Homo sapiens) (UniProt P33261)
In words: LTEA_HepaRG_CYP2C19: Life Technologies and Expression Analysis (LTEA) Assay for CYP2C19 using HepaRG (AID 2283482). Put shortly:
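Transcript levels of CYP2C19 were quantified by qRT-PCR after HepaRG cells were treated for 48 hours with test chemicals up to 100 uM (eight half-log concentrations, 0.5% DMSO vehicle). Gain or loss of signal was fitted relative to DMSO.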

Active and inactive are the calls of the source. The calls were made as follows: active = hit-call score of the fitted dose curve at least 0.9, where 1 is the maximum; inactive = score below 0.9.

Chain of Cytochrome P450 3A7 (Homo sapiens) (P24462 whole entry, looked up): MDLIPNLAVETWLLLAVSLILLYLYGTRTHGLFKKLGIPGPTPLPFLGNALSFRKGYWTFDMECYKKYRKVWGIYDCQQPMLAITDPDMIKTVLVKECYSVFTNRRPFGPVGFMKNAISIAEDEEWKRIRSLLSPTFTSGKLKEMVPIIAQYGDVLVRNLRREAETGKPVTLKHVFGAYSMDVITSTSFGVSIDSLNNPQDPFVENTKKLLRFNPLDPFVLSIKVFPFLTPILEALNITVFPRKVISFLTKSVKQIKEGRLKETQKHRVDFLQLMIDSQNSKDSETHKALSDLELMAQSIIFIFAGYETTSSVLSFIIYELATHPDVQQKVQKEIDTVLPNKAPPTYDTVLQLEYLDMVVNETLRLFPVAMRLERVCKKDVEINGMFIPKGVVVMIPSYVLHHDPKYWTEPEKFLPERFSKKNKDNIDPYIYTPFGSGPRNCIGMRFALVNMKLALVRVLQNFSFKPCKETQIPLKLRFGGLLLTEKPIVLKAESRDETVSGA
Chain of Cytochrome P450 3A4 (Homo sapiens) (P08684 whole entry, looked up): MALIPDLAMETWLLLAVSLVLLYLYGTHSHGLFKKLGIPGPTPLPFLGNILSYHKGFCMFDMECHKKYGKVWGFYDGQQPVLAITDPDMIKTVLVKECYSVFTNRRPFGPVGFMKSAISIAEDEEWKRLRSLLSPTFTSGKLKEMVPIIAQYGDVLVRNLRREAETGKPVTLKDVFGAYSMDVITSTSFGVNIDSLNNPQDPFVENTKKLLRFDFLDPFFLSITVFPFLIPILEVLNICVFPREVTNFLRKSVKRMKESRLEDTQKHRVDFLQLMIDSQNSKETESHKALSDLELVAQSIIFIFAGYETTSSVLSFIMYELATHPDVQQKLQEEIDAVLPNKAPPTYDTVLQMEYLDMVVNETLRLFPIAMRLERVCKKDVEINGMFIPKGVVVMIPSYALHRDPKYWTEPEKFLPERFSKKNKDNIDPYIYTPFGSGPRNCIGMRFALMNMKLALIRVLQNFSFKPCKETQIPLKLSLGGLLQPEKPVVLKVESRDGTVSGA
Chain of Cytochrome P450 2C19 (Homo sapiens) (P33261 whole entry, looked up): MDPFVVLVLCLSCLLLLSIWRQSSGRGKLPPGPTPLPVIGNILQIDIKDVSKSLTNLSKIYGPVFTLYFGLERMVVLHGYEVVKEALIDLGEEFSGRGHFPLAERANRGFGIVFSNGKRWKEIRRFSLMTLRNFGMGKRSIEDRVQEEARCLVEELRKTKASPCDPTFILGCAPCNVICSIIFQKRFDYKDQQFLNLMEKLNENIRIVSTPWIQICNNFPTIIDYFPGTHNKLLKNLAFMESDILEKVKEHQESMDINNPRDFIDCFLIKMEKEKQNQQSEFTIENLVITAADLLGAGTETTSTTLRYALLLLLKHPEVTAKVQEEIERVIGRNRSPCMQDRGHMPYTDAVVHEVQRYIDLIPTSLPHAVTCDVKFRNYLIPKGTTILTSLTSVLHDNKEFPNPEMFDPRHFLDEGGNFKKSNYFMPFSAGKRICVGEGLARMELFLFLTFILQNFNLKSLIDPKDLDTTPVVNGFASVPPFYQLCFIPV

Turning to `N#CC(CCc1ccc(Cl)cc1)(Cn1cncn1)c1ccccc1` (stereo unspecified), the concentration at half-maximal activity (AC50) in assay [1] is 50 µM (active); in [2], 73.7 µM (active); in assay [3], 59.8 µM (active); in [4], 27.3 µM (active); in assay [5], 38.8 µM (active); in assay [6] it was 85.9 µM (active). Moreover, the concentration at half-maximal activity (AC50) was 34.8 µM (active) in assay [7]; 79.3 µM (active) in [9]; 50 µM (active) in assay [10]; 11.7 µM (active) in assay [11]; 79.4 µM (active) in [13]; 40.4 µM (active) in [14]. Further, the half-maximal activity concentration (AC50) in assay [15] is 75.3 µM (active); in assay [17], 40 µM (active); in assay [18] it was 67.3 µM (active). The outcome in assay [8], in [12] and in [16] was inactive.
Take `CC1=C(C(=O)Nc2ccccc2)SCCO1`: the AC50 in [1] was 45 µM (active); in assay [4], 74.5 µM (active); in assay [13], 50 µM (active); in assay [15] it was 35.7 µM (active); in [17], 61.8 µM (active). The outcome in [2], in assay [3], in assay [5], in [6], in [7] and in assay [8] was inactive. In addition, the compound was called inactive in [9], in assay [11], in assay [12], in assay [14], in [19] and in [16]. In addition, the result in assay [18] was inactive.
Take `COc1ccc(C(c2ccc(OC)cc2)C(Cl)(Cl)Cl)cc1`: the half-maximal activity concentration (AC50) was 12.4 µM (active) in assay [1]; 12.7 µM (active) in assay [20]; 66 µM (active) in [4]; 79 µM (active) in [5]; 75 µM (active) in assay [7]; 73 µM (active) in assay [9]. Further, the half-maximal activity concentration (AC50) in [13] was 65.4 µM (active); in [14], 71.9 µM (active); in assay [15], 40.2 µM (active); in assay [19], 90.3 µM (active); in assay [16], 76.3 µM (active); in assay [17] it was 56.2 µM (active). For the same compound, the concentration at half-maximal activity (AC50) in [18] was 49.8 µM (active). The call in [2], in assay [3], in assay [8], in assay [11] and in assay [12] was inactive.
Consider `CCCCNC(=O)n1c(NC(=O)OC)nc2ccccc21`, for which the compound was called inactive in [1], in assay [2], in assay [3], in assay [4], in [5] and in assay [6]. The call in assay [7], in assay [8], in [9], in [10], in [11] and in assay [12] was inactive. The compound was called inactive in assay [13], in assay [14], in assay [15], in assay [19], in [16] and in assay [17]. Moreover, the compound was called inactive in assay [18].
Turning to `CNC(=O)ON=CC(C)(C)SC`, the AC50 in assay [1] is 50 µM (active). Also, the outcome in [2], in assay [3], in assay [4], in [5], in [6] and in assay [7] was inactive. The result in [8], in assay [9], in assay [10], in assay [11], in [12] and in assay [13] was inactive. The result in assay [14], in assay [15], in [16], in assay [17] and in [18] was inactive.
